“And” between values parts separate entries of the source, which are not always exact repeats. Identical values can stand only once. About 83,000 compounds went through this panel and 20% of them were active in at least one assay; those are over-represented in the sample as a whole.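 Plates (96-well) were seeded with cells, treated with compound at one concentration, and incubated for 48 hours before percent growth was determined.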 The source made the active and inactive calls. Rule for the calls: active = growth percent below 10; inactive = the rest.
Test system: MDA-MB-468 breast
Assay: NCI-60 one-dose screen, 48 h (100 = growth as untreated, 0 = no growth, -100 = all killed)
Conditions: 10 µM unless noted

| SMILES | growth |
| --- | --- |
| CCCCNC(=O)Oc1ccc(/C(=C(/C)Cc2ccc(OC)cc2)c2ccc(OCCN3CCCC3)cc2)cc1 | 53.5% (inactive) |
| CN(C)CCOC1(Cc2ccc(Cl)cc2Cl)CCC(C(C)(C)C)CC1 (stereo not given) | -77.6% (active) and -87.3% (active) |
| C[C@H]1c2[nH]c3ccccc3c2C[C@H]2C(=O)N(CCCCCCC(=O)NO)CC(=O)N21 | 60.3% (inactive) |
| Clc1nn2c(Cn3cnc4c(NCc5ccccc5)ncnc43)nnc2c2ccccc12 | 35.3% (inactive) |
| COC(=O)c1c2c(c(C)[n+]([O-])c1C)C(=O)C(NCc1cccc(OC)c1)=CC2=O | -21.3% (active) |
